Assay results as given in paper PMC12136788.
The full ranking holds about 24,000 sequences; the median of “enrichment r” is about 0.99, and the highest 2% start at about 3.7. The list comes from a sample in which the highest values are over-represented; it also holds similar and randomly drawn sequences.

B1: chr14:57575763:57575764:+_ENSMUSG00000021945_ENSMUST00000022511|mus_hu|FALSE|FALSE (ssRNA)
RNA: GGGAGUUCUACAGUCCGACGAUCCACUGUUUUCAGGCCAAAAUACUUAGUGUUAAAGUAGAACAGUGUAUUCAGAAGAGCUACUGGAGAGUGUGAUCCUAGUUGUUUUAUCCUCCAGAGAUAGUCUUCUUCAACUCGAGAGAACAACAGAGGAUUGAGCAUCA
B2: chr1:183495733:183495734:+_ENSG00000116698_ENST00000515829|hu_hu|FALSE|FALSE (ssRNA)
RNA: GGGAGUUCUACAGUCCGACGAUCGGAAGACUUCACACGGCAUGGUAAAUCUACAUUAAAUACUGUACACAGUUCUUGUAAUAACUGAGUAUAGAAGCCACUAGCUGCCUCUAGGAACAGAGAAAGGUUUGCCUGAACUUCACUCAACAGAGGAUUGAGCAUCA
B3: chr12:58340223:58340224:+_ENSMUSG00000079104_ENSMUST00000139049|mus_mus|motif|central (ssRNA)
RNA: GGGAGUUCUACAGUCCGACGAUCCUGUAUUUUGGAGCAGUGUUUCAUCUUGUCUUCCUGAGGUAUGGUAUUGGUAACGGCGGCUGCUUCAAAGCAUGCAUUGUUGAUGCGAGAAAUGGCAGGGCCAGAGAAGAUUCCAUGCGUCAACAGAGGAUUGAGCAUCA
B4: chr12:39763582:39763583:-_ENSG00000139116_ENST00000544797|hu_mus|hu_hu_hu_mus_False|18_58 (ssRNA)
RNA: GGGAGUUCUACAGUCCGACGAUCCUCUAGGAACUGGGCAUUCACUUUGAAUUCAGGAGGGGGCAGCCCGUUUUUAAUUGCUAUGUGCUUUUUCUCAUCAAUACUCUUGAACAGGUGUUUAACAGCUCGAGAGAUGAUGCCCUGCAACAGAGGAUUGAGCAUCA
B5: chr2:74756847:74756848:-_ENSG00000115307_ENST00000377526|hu_hu|FALSE|FALSE (ssRNA)
RNA: GGGAGUUCUACAGUCCGACGAUCGCCGCCAUUUUCGCGCCCGGCCGCAGGGGCUCUUGGGAAGGCGGAGUCUUUGGGCAUCCGCCCGGGGUGAGGGGACCCGAAGUCCUGAGGCGCGCCGGAAGGGCUAGCGGUCCCAGCAUACAACAGAGGAUUGAGCAUCA
B6: 138058580_138059465_3786_CDS_ENSMUSG00000041642_ENSMUST00000075164|mouse|control|control (ssRNA)
RNA: GGGAGUUCUACAGUCCGACGAUCGGAGGCCAGGGACUUGGUGAUGUUCUUGGUAGAGCUGUCCAAUGGGGGUCCUAGGCACUCCGCAGACACGGCCUUCAUCUGUGCGGAUAGCUUGGGCUCACCCUUGAACUUGAAGUCAUCCAACAGAGGAUUGAGCAUCA
B7: chr8:104447970:104447971:+_ENSG00000164934_ENST00000297579|hu_hu|hu_hu_hu_mus_False|78_98 (ssRNA)
RNA: GGGAGUUCUACAGUCCGACGAUCAUACACUUCCCUGCUUCGACUUUUGUCCACAGGAAAGAUUCGAAUAGACUUAUCAAAGCUGGCAGACACAAAUUCCUUCCCAGUGGGAGAGUAGUCCACAUCAAGUACUGCAGACACGUGCAACAGAGGAUUGAGCAUCA
B8: chr15:78454051:78454052:+_ENSG00000166411_ENST00000558554|hu_mus|FALSE|FALSE (ssRNA)
RNA: GGGAGUUCUACAGUCCGACGAUCAUGCUCAAUUCCACUGUAUUCUCCUUCCGUGUUCUCUCGGAUGGUGACGAUAUUUACAUCCGUGUAAGGGGUUUUAUAACCUUCAAUUGAGACACAUGGCCGGACAUUGGCAUAAAGGUCCAACAGAGGAUUGAGCAUCA
B9: chr11:93987321:93987322:+_ENSMUSG00000020859_ENSMUST00000103168|mus_mus|motif|central (ssRNA)
RNA: GGGAGUUCUACAGUCCGACGAUCUACAAAGUUACAUUCCGAACCCCAGGGAUUCCAUAAUAGAAAUAAAUACUGAAAUAACGGCAUUGCUAAAUGAGCUUUUUACGCAUAGAAAUGAAGCCGUGGCCUCUAAAGACAGCAAAUCAACAGAGGAUUGAGCAUCA
B10: chr14:73742652:73742653:-_ENSG00000133961_ENST00000557597|hu_hu|motif|central (ssRNA)
RNA: GGGAGUUCUACAGUCCGACGAUCCCCCUUUACCUUUGGCAAGAUUACUUACAACUCAUACAACUUCUUAAUAUCUGAGAACGGUUUAAAAUAUUCUAAAUGCAUAAAAAUAAAGAUUUUGGCUUUUGAUAUAUAUAAUAUUUACAACAGAGGAUUGAGCAUCA
B11: chr10:122431106:122431107:-_ENSMUSG00000034602_ENSMUST00000073792|mus_mus|FALSE|FALSE (ssRNA)
RNA: GGGAGUUCUACAGUCCGACGAUCAAUAUUUUCAAAAUGUUGCCACUCUUACUAUUUUGAUACUUUAUCAGUGAUAGUCCUAUUCUUUAAUUCACAAGUGAGUAUAUCAAAAUAUAAAAAAUACACGGCUUGAGUCAUUUUUUUCAACAGAGGAUUGAGCAUCA
B12: chr14:73742652:73742653:-_ENSG00000133961_ENST00000557597|hu_mus|FALSE|FALSE (ssRNA)
RNA: GGGAGUUCUACAGUCCGACGAUCCUAACCCGCUCACUUUUGGCAAGAUUACUUACAACUCAUACUUUUUAAUAUUGAGAACUAUUUAAAAUAUUCUAGGUGCAUAAAAAUAAAGAUUUUGGCUUUUUGAUAUAUAUAUAUAUACAACAGAGGAUUGAGCAUCA
B13: chr17:65740002:65740003:+_ENSG00000130935_ENST00000581375|hu_hu|hu_hu_hu_mus_False|68_98 (ssRNA)
RNA: GGGAGUUCUACAGUCCGACGAUCAACAAAUCUUUCUCUGGAUGAAGAACAGGAAGAUUCAUAUUAACUUUAUAAAAUAUCCAUCAAGUUAGGUGUGGUGGCCACACCUUUACUCCCAGCACUUUGGGAGGUGGAUCUCUGAGUCAACAGAGGAUUGAGCAUCA
B14: chr6:135286264:135286265:-_ENSG00000112339_ENST00000367826|hu_hu|FALSE|FALSE (ssRNA)
RNA: GGGAGUUCUACAGUCCGACGAUCUUUGCCAGUUGGCAACUUAGAAUUUUUGCAGAGGUGAUUAUUAAUACUUCUUUGCAGCUAAUUUUAGCUUUAAUUUUUCUCUCUCAUCUAAAAACAUAUCAAUUGCACAUUGUUCCUUUGCAACAGAGGAUUGAGCAUCA

target: T1, UNK ZnF1-3 (human, UniProt Q9C0B0 31-174); test: nsRBNS (natural sequence RNA bind-n-seq); RBNS binding buffer (assumed for nsRBNS): 25 mM Tris pH 7.5, 150 mM KCl, 3 mM MgCl2, 0.01% Triton X-100, 500 ug/ml BSA, 20 U/ml SUPERase-In, 4 C; UNK is unkempt and MSI1 is Musashi-1; names of the RNAs are library labels; protein concentration not given here; high values mean tight binding
T1 sequence: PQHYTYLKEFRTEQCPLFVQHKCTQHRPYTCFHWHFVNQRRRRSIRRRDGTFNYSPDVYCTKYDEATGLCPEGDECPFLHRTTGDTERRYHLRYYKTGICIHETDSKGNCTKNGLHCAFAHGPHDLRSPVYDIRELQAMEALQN

Binder	binding signal
B1	1.1 enrichment R
B2	1.13 enrichment R
B3	0.938 enrichment R
B4	1.58 enrichment R
B5	0.69 enrichment R
B6	0.543 enrichment R
B7	0.994 enrichment R
B8	0.781 enrichment R
B9	1.35 enrichment R
B10	3.97 enrichment R
B11	0.965 enrichment R
B12	6.08 enrichment R
B13	1.02 enrichment R
B14	0.804 enrichment R
